The full data set covers some 7,900 targets. This sample favours those with a hit. About 0.6% of all pairs of compound and target were hits.
Experiments:
Assay in all cases: log2 fold change, soluble protein after heating vs DMSO (PISA); higher = thermal stabilisation; K562 cells, 10 uM, 30 min; active = over 0.2 and 3.5 SD of the protein, either way, in both replicates (recomputed)
[1] = compound: COC1=CC=C(C=C1)CN2C=CC3=C2C=C(C=C3)C(=O)NO
Method in brief: (§1)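 Values are thermal stability changes relative to control samples and are taken from duplicates. They are stated as log2 fold changes. Before quantification by TMTpro 16plex LC-MS/MS with equalised channel sums, K562 cells at 2×10^6 cells/mL were treated with 10 μM compound for 30 min, heated in aliquots for 3 min across 48°C-58°C, pooled, extracted in PBS with 0.5% NP-40 at 4°C, and centrifuged at 21,000xg for 90 min to give the soluble supernatant.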

filanesib = compound: CON(C)C(=O)N1N=C(c2cc(F)ccc2F)S[C@@]1(CCCN)c1ccccc1 [filanesib]
Method in brief: as §1

zotarolimus = compound: CO[C@H]1C[C@@H]2CC[C@@H](C)[C@@](O)(O2)C(=O)C(=O)N2CCCC[C@H]2C(=O)O[C@H]([C@H](C)C[C@@H]2CC[C@H](n3cnnn3)[C@H](OC)C2)CC(=O)[C@H](C)/C=C(\C)[C@@H](O)[C@@H](OC)C(=O)[C@H](C)C[C@H](C)/C=C/C=C/C=C/1C [zotarolimus]
Method in brief: as §1

idasanutlin = compound: COc1cc(C(=O)O)ccc1NC(=O)[C@@H]1N[C@@H](CC(C)(C)C)[C@](C#N)(c2ccc(Cl)cc2F)[C@H]1c1cccc(Cl)c1F [idasanutlin]
Method in brief: as §1

alisertib = compound: COc1cc(Nc2ncc3c(n2)-c2ccc(Cl)cc2C(c2c(F)cccc2OC)=NC3)ccc1C(=O)O [alisertib]
Method in brief: as §1

[2] = compound: COc1cc2nc(-c3cc(F)ccc3O)nc(N[C@@H]3CNC[C@H]3C(C)(C)O)c2cc1OC
Method in brief: as §1

gefitinib = compound: COc1cc2ncnc(Nc3ccc(F)c(Cl)c3)c2cc1OCCCN1CCOCC1 [gefitinib]
Method in brief: as §1

[3] = compound: COc1cccc2cc(-c3nc([C@H]4CC[C@H](C(=O)O)CC4)n4ncnc(N)c34)[nH]c12
Method in brief: as §1

lapatinib = compound: CS(=O)(=O)CCNCc1ccc(-c2ccc3ncnc(Nc4ccc(OCc5cccc(F)c5)c(Cl)c4)c3c2)o1 [lapatinib]
Method in brief: as §1

pictilisib = compound: CS(=O)(=O)N1CCN(Cc2cc3nc(-c4cccc5[nH]ncc45)nc(N4CCOCC4)c3s2)CC1 [pictilisib]
Method in brief: as §1

[4] = compound: CS(=O)(=O)c1ccc(-c2cnc(N)c(C(=O)Nc3ccccc3)n2)cc1
Method in brief: as §1

crizotinib = compound: C[C@@H](Oc1cc(-c2cnn(C3CCNCC3)c2)cnc1N)c1c(Cl)ccc(F)c1Cl [crizotinib]
Method in brief: as §1

[5] = compound: C[C@@H]1COCCN1C2=NC(=NC(=C2)C3(CC3)S(=O)(=O)C)C4=C5C=CNC5=CC=C4
Method in brief: as §1

[6] = compound: C[C@H](C1=CC=C(C=C1)C(=O)NC2=C3C=CNC3=NC=C2)N
Method in brief: as §1

duvelisib = compound: C[C@H](Nc1ncnc2nc[nH]c12)c1cc2cccc(Cl)c2c(=O)n1-c1ccccc1 [duvelisib]
Method in brief: as §1

gandotinib = compound: Cc1cc(Nc2cc(CN3CCOCC3)c3nc(C)c(Cc4ccc(Cl)cc4F)n3n2)n[nH]1 [gandotinib]
Method in brief: as §1

tozasertib = compound: Cc1cc(Nc2cc(N3CCN(C)CC3)nc(Sc3ccc(NC(=O)C4CC4)cc3)n2)n[nH]1 [tozasertib]
Method in brief: as §1

[7] = compound: Cc1cc(SCc2sc(-c3ccc(C(F)(F)F)cc3)nc2C)ccc1OCC(=O)O
Method in brief: as §1

doramapimod = compound: Cc1ccc(-n2nc(C(C)(C)C)cc2NC(=O)Nc2ccc(OCCN3CCOCC3)c3ccccc23)cc1 [doramapimod]
Method in brief: as §1

ispinesib = compound: Cc1ccc(C(=O)N(CCCN)[C@@H](c2nc3cc(Cl)ccc3c(=O)n2Cc2ccccc2)C(C)C)cc1 [ispinesib]
Method in brief: as §1

Measured: log2 fold change

MTHFS (UniProt P49914)
UniProt P49914, sequence (P49914 whole entry, looked up): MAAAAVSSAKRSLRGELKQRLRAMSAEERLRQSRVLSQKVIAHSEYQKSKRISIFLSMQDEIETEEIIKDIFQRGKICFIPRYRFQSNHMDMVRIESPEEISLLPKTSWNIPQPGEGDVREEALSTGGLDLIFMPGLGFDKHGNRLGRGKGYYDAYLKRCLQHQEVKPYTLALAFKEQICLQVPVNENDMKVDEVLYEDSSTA
inactive: [1] 0.032 | filanesib -0.023 | zotarolimus -0.02 | idasanutlin -0.006 | alisertib -0.065 | [2] 0.041 | gefitinib 0.053 | [3] 0.052 | lapatinib 0.028 | pictilisib 0.016 | [4] 0.103 | crizotinib -0.026 | [5] 0.117 | [6] -0.098 | duvelisib -0.023 | gandotinib -0.021 | tozasertib 0 | [7] 0.037 | doramapimod 0.013 | ispinesib 0.046

MRPL46 (UniProt Q9H2W6)
inactive: [1] -0.019 | filanesib 0.068 | zotarolimus 0.1 | idasanutlin -0.012 | alisertib -0.063 | [2] -0.088 | gefitinib 0.005 | [3] -0.029 | lapatinib 0.082 | pictilisib 0.011 | [4] 0.042 | crizotinib 0.039 | [5] -0.019 | [6] 0.186 | duvelisib -0.024 | gandotinib 0.026 | tozasertib -0.031 | [7] 0.054 | doramapimod 0.06 | ispinesib -0.157

NUMB (UniProt P49757)
UniProt P49757, sequence (P49757 whole entry, looked up): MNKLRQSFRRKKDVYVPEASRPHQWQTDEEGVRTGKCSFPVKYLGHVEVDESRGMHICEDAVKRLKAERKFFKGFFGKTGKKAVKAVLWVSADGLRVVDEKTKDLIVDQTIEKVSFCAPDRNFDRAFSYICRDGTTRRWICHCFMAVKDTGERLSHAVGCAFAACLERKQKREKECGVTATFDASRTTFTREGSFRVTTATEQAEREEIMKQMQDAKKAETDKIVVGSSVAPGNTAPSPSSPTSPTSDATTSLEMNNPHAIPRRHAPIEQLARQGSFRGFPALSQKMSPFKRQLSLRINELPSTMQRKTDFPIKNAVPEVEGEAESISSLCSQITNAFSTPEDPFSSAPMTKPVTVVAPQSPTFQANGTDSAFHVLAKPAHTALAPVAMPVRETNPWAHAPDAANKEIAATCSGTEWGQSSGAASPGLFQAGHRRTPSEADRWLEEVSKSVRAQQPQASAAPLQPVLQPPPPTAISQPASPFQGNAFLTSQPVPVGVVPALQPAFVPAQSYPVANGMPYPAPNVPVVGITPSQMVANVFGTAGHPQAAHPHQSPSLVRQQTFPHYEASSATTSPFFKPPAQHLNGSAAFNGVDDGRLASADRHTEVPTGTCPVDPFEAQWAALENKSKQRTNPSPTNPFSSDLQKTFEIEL
inactive: [1] -0.051 | filanesib 0.074 | zotarolimus 0.015 | idasanutlin 0 | alisertib -0.064 | [2] 0.04 | gefitinib 0.027 | [3] -0.017 | lapatinib 0.012 | pictilisib 0.076 | [4] 0.056 | crizotinib -0.189 | [5] 0.07 | [6] -0.068 | duvelisib -0.05 | gandotinib -0.06 | tozasertib -0.082 | [7] 0.006 | doramapimod -0.012 | ispinesib -0.073

NAP1L1 (UniProt P55209)
inactive: [1] -0.001 | filanesib 0.08 | zotarolimus 0.078 | idasanutlin 0.053 | alisertib -0.043 | [2] 0.078 | gefitinib -0.002 | [3] -0.041 | lapatinib -0.005 | pictilisib 0.107 | [4] 0.018 | crizotinib -0.025 | [5] -0.122 | [6] -0.021 | duvelisib 0.068 | gandotinib -0.09 | tozasertib 0.045 | [7] -0.016 | doramapimod 0.009 | ispinesib 0.04

NMD3 (UniProt Q96D46)
UniProt Q96D46, sequence (Q96D46 whole entry, looked up): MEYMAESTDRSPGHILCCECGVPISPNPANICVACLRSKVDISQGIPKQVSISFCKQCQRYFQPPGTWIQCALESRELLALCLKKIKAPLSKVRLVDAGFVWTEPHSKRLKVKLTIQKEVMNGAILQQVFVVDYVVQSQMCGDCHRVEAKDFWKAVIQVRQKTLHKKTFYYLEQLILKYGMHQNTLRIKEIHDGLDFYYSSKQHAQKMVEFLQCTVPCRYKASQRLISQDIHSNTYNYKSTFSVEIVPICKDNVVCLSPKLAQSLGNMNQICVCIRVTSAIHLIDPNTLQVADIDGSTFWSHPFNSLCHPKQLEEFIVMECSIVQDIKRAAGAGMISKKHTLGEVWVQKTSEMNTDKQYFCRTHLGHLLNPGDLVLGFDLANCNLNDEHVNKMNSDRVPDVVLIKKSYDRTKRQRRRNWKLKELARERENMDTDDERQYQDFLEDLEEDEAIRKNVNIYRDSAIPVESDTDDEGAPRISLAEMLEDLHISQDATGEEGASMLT
inactive: [1] 0.004 | filanesib -0.221 | zotarolimus 0.008 | idasanutlin -0.095 | alisertib -0.034 | [2] 0.108 | gefitinib 0.007 | [3] 0.016 | lapatinib 0 | pictilisib 0.089 | [4] 0.094 | crizotinib 0.003 | [5] 0.122 | [6] -0.179 | duvelisib 0.064 | gandotinib 0.007 | tozasertib -0.007 | [7] 0.03 | doramapimod -0.013 | ispinesib 0.139

NCAPG (UniProt Q9BPX3)
inactive: [1] 0.079 | filanesib -0.018 | zotarolimus 0.054 | idasanutlin -0.064 | alisertib 0.03 | [2] 0.038 | gefitinib 0.022 | [3] -0.116 | lapatinib 0 | pictilisib 0.071 | [4] 0.029 | crizotinib -0.031 | [5] 0.034 | [6] 0.034 | duvelisib 0.073 | gandotinib -0.144 | tozasertib 0.115 | [7] 0.071 | doramapimod -0.077 | ispinesib -0.01

MYL12B (UniProt O14950)
UniProt O14950, sequence (O14950 whole entry, looked up): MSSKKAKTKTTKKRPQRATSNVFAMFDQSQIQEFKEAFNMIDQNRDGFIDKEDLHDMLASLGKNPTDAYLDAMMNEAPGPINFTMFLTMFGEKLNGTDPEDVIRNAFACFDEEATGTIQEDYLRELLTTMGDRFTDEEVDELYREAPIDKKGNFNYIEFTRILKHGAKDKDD
active: [6] -0.32
inactive: [1] -0.008 | filanesib -0.052 | zotarolimus 0.111 | idasanutlin -0.064 | alisertib -0.06 | [2] 0.022 | gefitinib -0.001 | [3] -0.018 | lapatinib 0.047 | pictilisib -0.015 | [4] -0.016 | crizotinib -0.004 | [5] 0.019 | duvelisib 0.088 | gandotinib 0.058 | tozasertib 0.005 | [7] -0.003 | doramapimod 0.025 | ispinesib 0.097

MKRN2 (UniProt Q9H000)
inactive: [1] 0.024 | filanesib 0.137 | zotarolimus -0.035 | idasanutlin 0.147 | alisertib -0.009 | [2] 0.101 | gefitinib -0.099 | [3] -0.079 | lapatinib -0.027 | pictilisib 0.03 | [4] -0.035 | crizotinib -0.094 | [5] -0.077 | [6] 0.117 | duvelisib -0.111 | gandotinib 0.221 | tozasertib 0.085 | [7] 0.076 | doramapimod -0.005 | ispinesib -0.161

NEDD4 isoform 4 (UniProt P46934)
UniProt P46934, sequence (P46934 whole entry, looked up): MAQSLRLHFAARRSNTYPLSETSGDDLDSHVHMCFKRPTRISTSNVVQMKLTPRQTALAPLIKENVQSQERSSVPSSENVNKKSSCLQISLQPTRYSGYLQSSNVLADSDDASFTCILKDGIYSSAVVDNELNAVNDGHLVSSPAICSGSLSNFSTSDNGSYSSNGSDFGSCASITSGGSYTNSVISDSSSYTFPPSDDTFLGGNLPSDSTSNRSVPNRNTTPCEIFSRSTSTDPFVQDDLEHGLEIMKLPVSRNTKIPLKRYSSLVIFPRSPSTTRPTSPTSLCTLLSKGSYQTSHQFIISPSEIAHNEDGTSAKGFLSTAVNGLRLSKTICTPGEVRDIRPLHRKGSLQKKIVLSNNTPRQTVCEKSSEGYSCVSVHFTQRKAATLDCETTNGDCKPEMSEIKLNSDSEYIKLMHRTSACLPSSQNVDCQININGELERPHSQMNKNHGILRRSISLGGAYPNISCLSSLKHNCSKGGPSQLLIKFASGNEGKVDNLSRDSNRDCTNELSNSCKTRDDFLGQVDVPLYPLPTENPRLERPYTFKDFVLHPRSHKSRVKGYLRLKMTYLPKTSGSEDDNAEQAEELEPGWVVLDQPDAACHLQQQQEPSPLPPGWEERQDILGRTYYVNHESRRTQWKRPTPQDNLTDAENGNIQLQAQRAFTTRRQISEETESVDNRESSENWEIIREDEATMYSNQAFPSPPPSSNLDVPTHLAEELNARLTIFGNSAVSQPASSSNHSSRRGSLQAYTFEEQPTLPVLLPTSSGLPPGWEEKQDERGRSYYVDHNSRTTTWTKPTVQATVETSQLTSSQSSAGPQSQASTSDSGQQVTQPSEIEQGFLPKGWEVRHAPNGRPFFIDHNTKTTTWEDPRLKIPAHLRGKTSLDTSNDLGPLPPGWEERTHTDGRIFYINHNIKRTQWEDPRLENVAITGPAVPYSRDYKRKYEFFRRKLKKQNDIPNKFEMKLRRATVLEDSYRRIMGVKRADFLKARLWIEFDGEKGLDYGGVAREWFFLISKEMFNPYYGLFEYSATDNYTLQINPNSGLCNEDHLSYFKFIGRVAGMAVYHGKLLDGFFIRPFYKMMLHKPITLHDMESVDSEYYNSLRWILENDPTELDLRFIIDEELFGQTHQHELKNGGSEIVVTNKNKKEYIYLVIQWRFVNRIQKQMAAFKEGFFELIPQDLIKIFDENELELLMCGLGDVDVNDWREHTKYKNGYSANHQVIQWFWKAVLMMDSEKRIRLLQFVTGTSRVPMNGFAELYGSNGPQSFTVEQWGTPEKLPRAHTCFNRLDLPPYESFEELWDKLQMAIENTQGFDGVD
inactive: [1] 0.036 | filanesib -0.02 | zotarolimus 0.064 | idasanutlin -0.042 | alisertib 0.053 | [2] 0.027 | gefitinib 0.074 | [3] -0.029 | lapatinib 0.028 | pictilisib -0.017 | [4] -0.05 | crizotinib -0.081 | [5] 0.095 | [6] -0.039 | duvelisib -0.006 | gandotinib -0.061 | tozasertib 0.093 | [7] -0.009 | doramapimod -0.042 | ispinesib -0.022

NQO1 (UniProt P15559)
UniProt P15559, sequence (P15559 whole entry, looked up): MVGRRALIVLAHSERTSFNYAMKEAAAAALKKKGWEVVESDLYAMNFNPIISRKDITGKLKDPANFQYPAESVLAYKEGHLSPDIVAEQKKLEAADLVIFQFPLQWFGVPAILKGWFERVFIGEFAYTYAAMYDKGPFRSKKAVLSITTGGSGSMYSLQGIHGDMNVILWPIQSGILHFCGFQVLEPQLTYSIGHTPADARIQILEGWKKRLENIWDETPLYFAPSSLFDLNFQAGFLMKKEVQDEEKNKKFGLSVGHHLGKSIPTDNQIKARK
inactive: [1] 0.062 | filanesib -0.053 | zotarolimus 0.069 | idasanutlin -0.085 | alisertib -0.094 | [2] 0.011 | gefitinib -0.006 | [3] 0.001 | lapatinib -0.017 | pictilisib -0.006 | [4] 0.055 | crizotinib -0.004 | [5] 0.069 | [6] -0.06 | duvelisib 0.165 | gandotinib -0.062 | tozasertib 0.011 | [7] 0.152 | doramapimod -0.008 | ispinesib 0.05

NELFA (UniProt Q9H3P2)
inactive: [1] 0.031 | filanesib 0.035 | zotarolimus -0.084 | idasanutlin -0.117 | alisertib 0.092 | [2] 0.105 | gefitinib 0.36 | [3] 0.017 | lapatinib -0.079 | pictilisib 0.076 | [4] -0.01 | crizotinib 0.082 | [5] 0.198 | [6] -0.011 | duvelisib 0.118 | gandotinib 0.004 | tozasertib 0.142 | [7] 0.234 | doramapimod -0.014 | ispinesib -0.068

NISCH (UniProt Q9Y2I1)
UniProt Q9Y2I1, sequence (Q9Y2I1 whole entry, looked up): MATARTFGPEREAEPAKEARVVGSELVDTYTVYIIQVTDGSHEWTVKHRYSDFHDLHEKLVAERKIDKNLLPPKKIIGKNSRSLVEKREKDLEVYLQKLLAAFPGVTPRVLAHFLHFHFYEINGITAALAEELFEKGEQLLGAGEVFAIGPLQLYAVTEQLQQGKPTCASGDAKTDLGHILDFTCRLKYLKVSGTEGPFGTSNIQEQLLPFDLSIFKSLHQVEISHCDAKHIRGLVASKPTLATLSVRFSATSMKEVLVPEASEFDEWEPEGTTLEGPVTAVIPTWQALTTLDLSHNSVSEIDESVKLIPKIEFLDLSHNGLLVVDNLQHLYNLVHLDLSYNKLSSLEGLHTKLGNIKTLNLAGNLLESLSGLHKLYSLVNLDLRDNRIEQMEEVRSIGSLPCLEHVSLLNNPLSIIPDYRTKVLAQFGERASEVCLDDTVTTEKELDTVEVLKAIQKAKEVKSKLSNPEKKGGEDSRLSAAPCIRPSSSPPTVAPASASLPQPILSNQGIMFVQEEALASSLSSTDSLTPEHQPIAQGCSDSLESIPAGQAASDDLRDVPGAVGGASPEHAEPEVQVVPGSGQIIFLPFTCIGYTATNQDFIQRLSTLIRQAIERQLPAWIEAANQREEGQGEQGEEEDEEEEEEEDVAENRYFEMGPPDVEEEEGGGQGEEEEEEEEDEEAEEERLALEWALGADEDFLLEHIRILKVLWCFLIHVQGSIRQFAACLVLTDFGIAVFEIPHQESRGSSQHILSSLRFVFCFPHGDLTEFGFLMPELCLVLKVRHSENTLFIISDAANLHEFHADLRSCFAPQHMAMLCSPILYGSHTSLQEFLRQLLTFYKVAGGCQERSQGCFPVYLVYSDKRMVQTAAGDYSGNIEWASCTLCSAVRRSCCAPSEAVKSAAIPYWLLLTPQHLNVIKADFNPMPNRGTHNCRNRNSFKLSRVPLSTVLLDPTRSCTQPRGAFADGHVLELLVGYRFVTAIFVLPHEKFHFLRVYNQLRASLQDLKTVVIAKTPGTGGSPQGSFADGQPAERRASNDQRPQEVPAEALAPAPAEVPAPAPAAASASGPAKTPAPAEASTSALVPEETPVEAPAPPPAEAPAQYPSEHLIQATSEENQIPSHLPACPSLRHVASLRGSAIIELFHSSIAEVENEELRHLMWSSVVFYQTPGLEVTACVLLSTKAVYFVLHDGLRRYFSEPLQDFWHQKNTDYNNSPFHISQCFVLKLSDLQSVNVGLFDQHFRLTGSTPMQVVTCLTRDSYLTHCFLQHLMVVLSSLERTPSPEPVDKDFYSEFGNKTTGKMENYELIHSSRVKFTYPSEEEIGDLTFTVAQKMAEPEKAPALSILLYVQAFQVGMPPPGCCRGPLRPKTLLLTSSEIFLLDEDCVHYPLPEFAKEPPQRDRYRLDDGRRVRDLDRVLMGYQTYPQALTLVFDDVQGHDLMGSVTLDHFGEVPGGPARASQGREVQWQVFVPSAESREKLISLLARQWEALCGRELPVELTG
inactive: [1] -0.008 | filanesib -0.029 | zotarolimus -0.022 | idasanutlin -0.015 | alisertib 0.023 | [2] -0.119 | gefitinib -0.014 | [3] 0.106 | lapatinib 0.041 | pictilisib -0.061 | [4] -0.026 | crizotinib -0.284 | [5] 0.035 | [6] 0.047 | duvelisib -0.363 | gandotinib -0.4 | tozasertib 0.006 | [7] 0.126 | doramapimod 0.054
active: ispinesib -0.408

MRPL50 (UniProt Q8N5N7)
active: [2] -0.719
inactive: [1] -0.03 | filanesib 0.078 | zotarolimus 0.202 | idasanutlin -0.122 | alisertib -0.078 | gefitinib 0.004 | [3] -0.022 | lapatinib 0.42 | pictilisib -0.067 | [4] -0.031 | crizotinib 0.133 | [5] 0.045 | [6] -0.045 | duvelisib -0.016 | gandotinib 0.04 | tozasertib 0.042 | [7] 0.104 | doramapimod 0.092 | ispinesib 0.199

MT-ND4 (UniProt P03905)
inactive: [1] -0.021 | filanesib -0.009 | zotarolimus -0.069 | idasanutlin -0.147 | alisertib -0.02 | [2] -0.088 | gefitinib 0.003 | [3] 0.046 | lapatinib 0.013 | pictilisib -0.214 | [4] -0.107 | crizotinib 0.008 | [5] 0.052 | [6] -0.148 | duvelisib 0.079 | gandotinib -0.104 | tozasertib 0.06 | [7] -0.066 | doramapimod 0 | ispinesib 0.118

NSDHL (UniProt Q15738)
UniProt Q15738, sequence (Q15738 whole entry, looked up): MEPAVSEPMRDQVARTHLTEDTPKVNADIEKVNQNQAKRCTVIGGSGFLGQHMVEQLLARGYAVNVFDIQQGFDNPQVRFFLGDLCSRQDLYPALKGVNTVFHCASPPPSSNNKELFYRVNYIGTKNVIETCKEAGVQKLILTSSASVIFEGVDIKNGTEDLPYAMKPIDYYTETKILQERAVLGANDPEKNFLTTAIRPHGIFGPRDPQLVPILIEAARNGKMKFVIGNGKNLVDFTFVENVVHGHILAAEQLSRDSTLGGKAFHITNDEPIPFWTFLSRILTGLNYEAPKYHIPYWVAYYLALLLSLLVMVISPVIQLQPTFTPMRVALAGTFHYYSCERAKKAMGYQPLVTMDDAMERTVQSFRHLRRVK
active: crizotinib 0.314 | doramapimod 0.22
inactive: [1] 0.006 | filanesib -0.11 | zotarolimus 0.04 | idasanutlin 0.208 | alisertib 0.033 | [2] -0.062 | gefitinib 0.021 | [3] 0 | lapatinib 0.185 | pictilisib 0.023 | [4] 0.04 | [5] 0.045 | [6] -0.105 | duvelisib 0.024 | gandotinib 0.239 | tozasertib 0.083 | [7] 0.058 | ispinesib -0.016

Reference: the supplement of paper PMC10849652
